Measurements taken from the supplement of paper PMC10849652.
The full data set covers some 7,900 targets. This sample favours those with a hit. About 0.6% of all pairs of compound and target were hits.

How the values were obtained:
Experiment in all cases: log2 fold change, soluble protein after heating vs DMSO (PISA); higher = thermal stabilisation; K562 cells, 10 uM, 30 min; active = over 0.2 and 3.5 SD of the protein, either way, in both replicates (recomputed)
[1] = compound: COC1=CC=C(C=C1)CN2C=CC3=C2C=C(C=C3)C(=O)NO
Outline: (§1)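 Soluble protein was quantified by TMTpro 16plex LC-MS/MS after channel sums were equalised. It was obtained as the supernatant after 21,000xg for 90 min from pooled aliquots of K562 cells (2×10^6 cells/mL, 10 μM compound, 30 min) heated for 3 min across 48°C-58°C and extracted in PBS with 0.5% NP-40 at 4°C. Thermal stability values are relative to control samples and come from duplicates. They are given as log2 fold changes.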

filanesib = compound: CON(C)C(=O)N1N=C(c2cc(F)ccc2F)S[C@@]1(CCCN)c1ccccc1 [filanesib]
Outline: as §1

zotarolimus = compound: CO[C@H]1C[C@@H]2CC[C@@H](C)[C@@](O)(O2)C(=O)C(=O)N2CCCC[C@H]2C(=O)O[C@H]([C@H](C)C[C@@H]2CC[C@H](n3cnnn3)[C@H](OC)C2)CC(=O)[C@H](C)/C=C(\C)[C@@H](O)[C@@H](OC)C(=O)[C@H](C)C[C@H](C)/C=C/C=C/C=C/1C [zotarolimus]
Outline: as §1

idasanutlin = compound: COc1cc(C(=O)O)ccc1NC(=O)[C@@H]1N[C@@H](CC(C)(C)C)[C@](C#N)(c2ccc(Cl)cc2F)[C@H]1c1cccc(Cl)c1F [idasanutlin]
Outline: as §1

alisertib = compound: COc1cc(Nc2ncc3c(n2)-c2ccc(Cl)cc2C(c2c(F)cccc2OC)=NC3)ccc1C(=O)O [alisertib]
Outline: as §1

[2] = compound: COc1cc2nc(-c3cc(F)ccc3O)nc(N[C@@H]3CNC[C@H]3C(C)(C)O)c2cc1OC
Outline: as §1

gefitinib = compound: COc1cc2ncnc(Nc3ccc(F)c(Cl)c3)c2cc1OCCCN1CCOCC1 [gefitinib]
Outline: as §1

[3] = compound: COc1cccc2cc(-c3nc([C@H]4CC[C@H](C(=O)O)CC4)n4ncnc(N)c34)[nH]c12
Outline: as §1

lapatinib = compound: CS(=O)(=O)CCNCc1ccc(-c2ccc3ncnc(Nc4ccc(OCc5cccc(F)c5)c(Cl)c4)c3c2)o1 [lapatinib]
Outline: as §1

pictilisib = compound: CS(=O)(=O)N1CCN(Cc2cc3nc(-c4cccc5[nH]ncc45)nc(N4CCOCC4)c3s2)CC1 [pictilisib]
Outline: as §1

Measured: log2 fold change

NUDT1 (UniProt P36639)
inactive: [1] 0.043 | filanesib -0.06 | zotarolimus -0.068 | idasanutlin -0.169 | alisertib -0.017 | [2] 0.11 | gefitinib 0.354 | [3] -0.046 | lapatinib -0.016 | pictilisib -0.01

OXSR1 (UniProt O95747)
inactive: [1] 0.014 | filanesib -0.009 | zotarolimus -0.007 | idasanutlin -0.068 | alisertib -0.073 | [2] 0.018 | gefitinib -0.007 | [3] 0.034 | lapatinib -0.033 | pictilisib 0.028

NAA11 (UniProt Q9BSU3)
UniProt Q9BSU3, sequence (Q9BSU3 whole entry, looked up): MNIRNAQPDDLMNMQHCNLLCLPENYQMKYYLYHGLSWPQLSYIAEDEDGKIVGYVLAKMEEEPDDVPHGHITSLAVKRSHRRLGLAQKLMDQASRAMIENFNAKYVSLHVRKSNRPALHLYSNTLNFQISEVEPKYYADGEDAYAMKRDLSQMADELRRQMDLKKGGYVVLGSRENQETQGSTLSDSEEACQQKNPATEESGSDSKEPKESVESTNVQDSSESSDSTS
inactive: [1] 0.077 | filanesib -0.026 | zotarolimus -0.022 | idasanutlin 0.037 | alisertib -0.066 | [2] 0.13 | gefitinib 0.037 | [3] 0.116 | lapatinib -0.085

MLST8 (UniProt Q9BVC4)
UniProt Q9BVC4, sequence (Q9BVC4 whole entry, looked up): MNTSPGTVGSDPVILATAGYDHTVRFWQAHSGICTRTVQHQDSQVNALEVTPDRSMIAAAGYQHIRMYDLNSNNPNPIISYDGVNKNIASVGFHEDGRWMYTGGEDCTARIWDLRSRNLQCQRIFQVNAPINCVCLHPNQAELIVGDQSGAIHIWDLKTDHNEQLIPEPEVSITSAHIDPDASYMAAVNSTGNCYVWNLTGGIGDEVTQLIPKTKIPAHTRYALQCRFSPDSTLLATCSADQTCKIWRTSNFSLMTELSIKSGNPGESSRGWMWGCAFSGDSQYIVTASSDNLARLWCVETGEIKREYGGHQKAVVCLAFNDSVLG
inactive: [1] 0.1 | filanesib -0.206 | zotarolimus -0.12 | idasanutlin -0.154 | alisertib 0.019 | [2] 0.055 | gefitinib -0.041 | [3] -0.081 | lapatinib -0.039

ORC3 isoform 2 (UniProt Q9UBD5)
UniProt Q9UBD5, sequence (Q9UBD5 whole entry, looked up): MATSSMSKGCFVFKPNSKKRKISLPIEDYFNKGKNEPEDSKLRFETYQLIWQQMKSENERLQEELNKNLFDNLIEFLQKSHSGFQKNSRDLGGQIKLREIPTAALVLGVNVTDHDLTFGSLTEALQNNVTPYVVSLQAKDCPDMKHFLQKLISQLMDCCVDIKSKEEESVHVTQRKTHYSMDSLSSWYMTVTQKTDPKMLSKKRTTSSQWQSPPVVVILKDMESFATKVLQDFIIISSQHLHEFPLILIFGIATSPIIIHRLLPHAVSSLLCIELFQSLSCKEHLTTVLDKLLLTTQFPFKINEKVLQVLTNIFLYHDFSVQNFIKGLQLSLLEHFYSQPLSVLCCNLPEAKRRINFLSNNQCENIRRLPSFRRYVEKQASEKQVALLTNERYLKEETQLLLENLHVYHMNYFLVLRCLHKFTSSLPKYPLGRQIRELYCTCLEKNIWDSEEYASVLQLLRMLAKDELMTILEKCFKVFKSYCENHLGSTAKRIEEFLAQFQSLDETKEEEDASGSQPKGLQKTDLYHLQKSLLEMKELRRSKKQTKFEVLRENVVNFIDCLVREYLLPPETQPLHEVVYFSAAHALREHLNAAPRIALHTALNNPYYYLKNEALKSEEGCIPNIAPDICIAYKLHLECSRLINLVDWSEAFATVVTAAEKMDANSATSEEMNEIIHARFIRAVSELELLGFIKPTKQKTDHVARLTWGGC
inactive: [1] 0.071 | filanesib 0.043 | zotarolimus 0.064 | idasanutlin 0.265 | alisertib -0.058 | [2] -0.002 | gefitinib 0.006 | [3] -0.068 | lapatinib 0.031 | pictilisib 0.027

NEK3 (UniProt P51956)
inactive: [1] 0.058 | filanesib -0.297 | zotarolimus 0.217 | idasanutlin 0.116 | alisertib 0.074 | [2] 0.07 | gefitinib 0.086 | [3] -0.196 | lapatinib 0.061 | pictilisib 0.161

NMT2 (UniProt O60551)
inactive: [1] -0.064 | filanesib -0.018 | zotarolimus 0.019 | idasanutlin -0.062 | alisertib -0.096 | [2] 0.082 | gefitinib -0.069 | [3] -0.046 | lapatinib -0.047 | pictilisib 0.087

NCOR1 (UniProt O75376)
inactive: [1] -0.07 | filanesib 0.078 | zotarolimus 0.069 | idasanutlin 0.004 | alisertib -0.086 | [2] 0.128 | gefitinib -0.018 | [3] 0.064 | lapatinib -0.119 | pictilisib 0.135

MSH2 (UniProt P43246)
UniProt P43246, sequence (P43246 whole entry, looked up): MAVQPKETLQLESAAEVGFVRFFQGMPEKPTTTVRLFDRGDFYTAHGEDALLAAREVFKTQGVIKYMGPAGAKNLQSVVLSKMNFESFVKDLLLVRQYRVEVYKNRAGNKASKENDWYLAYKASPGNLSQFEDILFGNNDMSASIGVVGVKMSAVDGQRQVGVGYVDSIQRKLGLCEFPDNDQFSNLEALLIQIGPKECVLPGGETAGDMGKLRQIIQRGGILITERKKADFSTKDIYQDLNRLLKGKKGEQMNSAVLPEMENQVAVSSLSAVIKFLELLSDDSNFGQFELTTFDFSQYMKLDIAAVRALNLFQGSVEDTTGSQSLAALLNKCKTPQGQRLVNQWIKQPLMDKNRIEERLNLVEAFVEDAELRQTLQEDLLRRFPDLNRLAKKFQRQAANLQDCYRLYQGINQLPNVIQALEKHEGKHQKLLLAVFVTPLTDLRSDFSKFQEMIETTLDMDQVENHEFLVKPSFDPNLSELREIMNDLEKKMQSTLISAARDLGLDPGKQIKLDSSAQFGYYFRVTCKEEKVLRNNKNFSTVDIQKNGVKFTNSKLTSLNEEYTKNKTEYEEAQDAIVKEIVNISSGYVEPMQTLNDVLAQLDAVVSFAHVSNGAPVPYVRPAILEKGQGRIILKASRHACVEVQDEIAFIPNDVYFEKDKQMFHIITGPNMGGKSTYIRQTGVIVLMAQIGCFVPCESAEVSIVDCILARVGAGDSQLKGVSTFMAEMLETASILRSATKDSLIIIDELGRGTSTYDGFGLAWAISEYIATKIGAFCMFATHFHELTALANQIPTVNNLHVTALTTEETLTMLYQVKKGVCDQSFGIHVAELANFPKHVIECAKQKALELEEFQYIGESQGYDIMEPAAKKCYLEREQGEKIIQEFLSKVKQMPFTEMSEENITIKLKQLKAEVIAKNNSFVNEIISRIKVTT
inactive: [1] 0.072 | filanesib 0 | zotarolimus 0.057 | idasanutlin -0.019 | alisertib -0.018 | [2] 0.024 | gefitinib 0.007 | [3] -0.026 | lapatinib -0.021 | pictilisib 0.144

MRFAP1 (UniProt Q9Y605)
UniProt Q9Y605, sequence (Q9Y605 whole entry, looked up): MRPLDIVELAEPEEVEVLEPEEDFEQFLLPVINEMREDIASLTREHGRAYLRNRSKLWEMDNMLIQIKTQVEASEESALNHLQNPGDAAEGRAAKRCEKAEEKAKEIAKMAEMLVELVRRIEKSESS
inactive: [1] 0.015 | filanesib -0.012 | zotarolimus -0.018 | idasanutlin 0.173 | alisertib -0.435 | [2] -0.154 | gefitinib -0.036 | [3] 0.157 | lapatinib -0.093 | pictilisib -0.01

NCK1 (UniProt P16333)
inactive: [1] 0.049 | filanesib -0.054 | zotarolimus 0.13 | idasanutlin -0.001 | alisertib -0.127 | [2] -0.165 | gefitinib 0.002 | [3] -0.024 | lapatinib -0.066

MRPL46 (UniProt Q9H2W6)
inactive: [1] -0.019 | filanesib 0.068 | zotarolimus 0.1 | idasanutlin -0.012 | alisertib -0.063 | [2] -0.088 | gefitinib 0.005 | [3] -0.029 | lapatinib 0.082 | pictilisib 0.011

NUMA1 (UniProt Q14980)
inactive: [1] 0.002 | filanesib 0.266 | zotarolimus 0.13 | idasanutlin 0.07 | alisertib -0.088 | [2] -0.223 | gefitinib -0.001 | [3] -0.247 | lapatinib 0.062 | pictilisib 0.021

OGFR (UniProt Q9NZT2)
UniProt Q9NZT2, sequence (Q9NZT2 whole entry, looked up): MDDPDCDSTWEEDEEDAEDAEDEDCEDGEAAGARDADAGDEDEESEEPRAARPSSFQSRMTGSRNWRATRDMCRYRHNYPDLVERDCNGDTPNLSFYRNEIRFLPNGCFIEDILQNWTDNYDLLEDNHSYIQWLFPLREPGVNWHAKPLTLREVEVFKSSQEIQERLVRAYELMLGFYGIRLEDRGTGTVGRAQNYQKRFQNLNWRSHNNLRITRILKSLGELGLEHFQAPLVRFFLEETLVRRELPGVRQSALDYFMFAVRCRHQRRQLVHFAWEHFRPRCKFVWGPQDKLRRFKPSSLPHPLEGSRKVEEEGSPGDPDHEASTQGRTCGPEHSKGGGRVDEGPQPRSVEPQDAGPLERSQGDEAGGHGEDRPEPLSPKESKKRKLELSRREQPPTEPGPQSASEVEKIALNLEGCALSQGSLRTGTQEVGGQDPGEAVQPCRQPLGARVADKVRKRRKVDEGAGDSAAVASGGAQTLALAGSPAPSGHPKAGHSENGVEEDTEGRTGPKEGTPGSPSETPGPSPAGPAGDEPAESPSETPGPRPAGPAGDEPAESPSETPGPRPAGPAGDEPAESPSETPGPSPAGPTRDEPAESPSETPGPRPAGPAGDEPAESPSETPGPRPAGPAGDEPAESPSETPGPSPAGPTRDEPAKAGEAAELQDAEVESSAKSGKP
inactive: [1] -0.005 | filanesib 0.048 | zotarolimus 0.137 | idasanutlin -0.042 | alisertib -0.157 | [2] 0.023 | gefitinib -0.015 | [3] -0.152 | lapatinib 0 | pictilisib 0.019

OAT (UniProt P04181)
inactive: [1] -0.028 | filanesib -0.183 | zotarolimus 0.03 | idasanutlin -0.054 | alisertib -0.025 | [2] -0.095 | gefitinib 0.011 | [3] 0.004 | lapatinib -0.076 | pictilisib 0.12

NISCH (UniProt Q9Y2I1)
inactive: [1] -0.008 | filanesib -0.029 | zotarolimus -0.022 | idasanutlin -0.015 | alisertib 0.023 | [2] -0.119 | gefitinib -0.014 | [3] 0.106 | lapatinib 0.041 | pictilisib -0.061

NOP58 (UniProt Q9Y2X3)
active: filanesib 0.528
inactive: [1] -0.124 | zotarolimus 0.044 | idasanutlin 0.229 | alisertib -0.035 | [2] -0.096 | gefitinib 0.039 | [3] -0.028 | lapatinib 0.054 | pictilisib 0.049

NSMCE4A (UniProt Q9NXX6)
active: [3] -0.437
inactive: [1] 0.033 | filanesib 0.049 | zotarolimus 0.019 | idasanutlin 0.017 | alisertib -0.087 | [2] -0.018 | gefitinib 0.181 | lapatinib 0.034 | pictilisib -0.011

OSBP (UniProt P22059)
inactive: [1] -0.018 | filanesib 0.009 | zotarolimus 0.007 | idasanutlin -0.019 | alisertib -0.046 | [2] 0.086 | gefitinib 0.019 | [3] -0.009 | lapatinib 0 | pictilisib 0.004

NOLC1 isoform 2 (UniProt Q14978)
UniProt Q14978, sequence (Q14978 whole entry, looked up): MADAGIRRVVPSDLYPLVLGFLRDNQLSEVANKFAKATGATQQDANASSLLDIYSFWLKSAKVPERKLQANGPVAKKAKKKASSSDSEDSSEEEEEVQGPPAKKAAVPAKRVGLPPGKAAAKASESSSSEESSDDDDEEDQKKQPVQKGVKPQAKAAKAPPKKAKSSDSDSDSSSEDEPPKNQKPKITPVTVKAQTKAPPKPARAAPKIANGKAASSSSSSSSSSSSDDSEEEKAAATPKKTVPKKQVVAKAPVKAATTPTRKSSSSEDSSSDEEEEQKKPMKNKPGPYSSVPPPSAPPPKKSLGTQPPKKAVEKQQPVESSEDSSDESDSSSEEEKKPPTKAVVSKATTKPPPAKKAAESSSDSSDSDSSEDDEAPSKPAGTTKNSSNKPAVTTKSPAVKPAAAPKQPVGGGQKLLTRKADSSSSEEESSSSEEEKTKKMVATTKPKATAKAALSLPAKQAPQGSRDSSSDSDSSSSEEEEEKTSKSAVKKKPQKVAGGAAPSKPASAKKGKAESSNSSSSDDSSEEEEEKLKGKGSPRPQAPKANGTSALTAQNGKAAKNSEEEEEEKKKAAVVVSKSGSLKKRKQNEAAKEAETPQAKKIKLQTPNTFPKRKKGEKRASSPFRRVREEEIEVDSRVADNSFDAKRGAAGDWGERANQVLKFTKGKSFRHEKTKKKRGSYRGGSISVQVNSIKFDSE
inactive: [1] 0.016 | filanesib 0.21 | zotarolimus 0.015 | idasanutlin 0.199 | alisertib -0.112 | [2] -0.093 | gefitinib 0.041 | [3] 0.104 | lapatinib 0.052 | pictilisib 0.056

OSTC (UniProt Q9NRP0)
UniProt Q9NRP0, sequence (Q9NRP0 whole entry, looked up): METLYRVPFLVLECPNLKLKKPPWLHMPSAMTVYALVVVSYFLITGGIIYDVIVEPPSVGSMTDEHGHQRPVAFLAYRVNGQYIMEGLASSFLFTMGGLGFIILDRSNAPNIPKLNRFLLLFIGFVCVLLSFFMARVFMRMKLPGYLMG
inactive: [1] -0.05 | filanesib -0.171 | zotarolimus -0.105 | idasanutlin -0.041 | alisertib -0.101 | [2] -0.184 | gefitinib 0.018 | [3] 0.026 | lapatinib -0.041 | pictilisib 0.162

NAGPA (UniProt Q9UK23)
inactive: [1] -0.025 | filanesib -0.046 | zotarolimus -0.099 | idasanutlin 0.054 | alisertib -0.069 | [2] -0.044 | gefitinib 0.001 | [3] 0.248 | lapatinib 0.139 | pictilisib 0.134

NUDCD2 (UniProt Q8WVJ2)
UniProt Q8WVJ2, sequence (Q8WVJ2 whole entry, looked up): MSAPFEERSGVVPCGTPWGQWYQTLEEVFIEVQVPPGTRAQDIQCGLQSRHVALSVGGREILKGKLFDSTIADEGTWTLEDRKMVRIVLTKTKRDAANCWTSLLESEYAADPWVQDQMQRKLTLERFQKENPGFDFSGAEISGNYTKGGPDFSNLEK
inactive: [1] 0.072 | filanesib -0.016 | zotarolimus 0.065 | idasanutlin 0.075 | alisertib -0.011 | [2] 0.117 | gefitinib 0.083 | [3] -0.018 | lapatinib -0.038 | pictilisib 0.014

MYL12B (UniProt O14950)
UniProt O14950, sequence (O14950 whole entry, looked up): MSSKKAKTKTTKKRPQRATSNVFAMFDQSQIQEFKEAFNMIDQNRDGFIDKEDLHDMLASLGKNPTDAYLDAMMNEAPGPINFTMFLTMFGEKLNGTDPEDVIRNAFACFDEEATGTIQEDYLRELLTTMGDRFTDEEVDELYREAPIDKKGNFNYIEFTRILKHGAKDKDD
inactive: [1] -0.008 | filanesib -0.052 | zotarolimus 0.111 | idasanutlin -0.064 | alisertib -0.06 | [2] 0.022 | gefitinib -0.001 | [3] -0.018 | lapatinib 0.047 | pictilisib -0.015

NCAPG (UniProt Q9BPX3)
inactive: [1] 0.079 | filanesib -0.018 | zotarolimus 0.054 | idasanutlin -0.064 | alisertib 0.03 | [2] 0.038 | gefitinib 0.022 | [3] -0.116 | lapatinib 0 | pictilisib 0.071

NOB1 (UniProt Q9ULX3)
inactive: [1] 0.16 | filanesib 0.001 | zotarolimus 0.026 | idasanutlin 0.068 | alisertib -0.14 | [2] 0.044 | gefitinib 0.01 | [3] -0.13 | lapatinib 0.045 | pictilisib -0.042

NAP1L1 (UniProt P55209)
UniProt P55209, sequence (P55209 whole entry, looked up): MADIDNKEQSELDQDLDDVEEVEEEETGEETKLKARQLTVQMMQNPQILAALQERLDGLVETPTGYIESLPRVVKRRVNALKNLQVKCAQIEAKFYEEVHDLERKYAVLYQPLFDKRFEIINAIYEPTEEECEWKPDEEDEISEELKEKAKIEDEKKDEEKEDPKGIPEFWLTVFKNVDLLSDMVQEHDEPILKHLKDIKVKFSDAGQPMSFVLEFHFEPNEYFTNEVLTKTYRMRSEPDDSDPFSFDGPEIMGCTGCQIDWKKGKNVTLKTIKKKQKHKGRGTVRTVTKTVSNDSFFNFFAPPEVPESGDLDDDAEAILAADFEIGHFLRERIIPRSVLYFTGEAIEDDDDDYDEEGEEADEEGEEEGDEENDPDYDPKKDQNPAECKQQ
inactive: [1] -0.001 | filanesib 0.08 | zotarolimus 0.078 | idasanutlin 0.053 | alisertib -0.043 | [2] 0.078 | gefitinib -0.002 | [3] -0.041 | lapatinib -0.005 | pictilisib 0.107

MTOR (UniProt P42345)
active: zotarolimus -0.308
inactive: [1] 0.002 | filanesib -0.112 | idasanutlin -0.09 | alisertib -0.017 | [2] -0.012 | gefitinib -0.018 | [3] -0.019 | lapatinib 0.014 | pictilisib 0.019

NPC1 (UniProt O15118)
inactive: [1] 0.04 | filanesib -0.12 | zotarolimus -0.038 | idasanutlin 0.025 | alisertib -0.067 | [2] 0.035 | gefitinib -0.027 | [3] 0.057 | lapatinib 0.026 | pictilisib 0

NMRAL1 (UniProt Q9HBL8)
UniProt Q9HBL8, sequence (Q9HBL8 whole entry, looked up): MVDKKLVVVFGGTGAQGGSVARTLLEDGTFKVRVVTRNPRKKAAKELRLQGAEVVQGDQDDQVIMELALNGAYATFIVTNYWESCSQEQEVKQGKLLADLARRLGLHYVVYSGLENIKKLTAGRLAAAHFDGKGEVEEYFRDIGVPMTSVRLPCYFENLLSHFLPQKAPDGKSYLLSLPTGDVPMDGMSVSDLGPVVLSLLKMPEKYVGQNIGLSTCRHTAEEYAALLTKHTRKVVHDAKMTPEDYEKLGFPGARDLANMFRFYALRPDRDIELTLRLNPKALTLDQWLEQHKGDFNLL
inactive: [1] 0.678 | filanesib -0.084 | zotarolimus 0.135 | idasanutlin -0.268 | alisertib -0.099 | [2] 0.184 | gefitinib 0.257 | [3] 0.003 | lapatinib -0.003 | pictilisib 0.83
